In the library only some 0.89% were active in any assay of this set; here they are far more common.
Six1-Eya2 inh: inhibitors of human Six1/Eya2 interaction; AlphaScreen GST-Six1/His-Eya2 binding, biochemical; hits give low values; actives 0.56% (n = 360,000); AID 651725; activity change, % (concentration not given with the values); Q15475+O00167; in the data active means activity change below about -65%; inconclusive means mostly about -30% to -63%; further: on the % scale 0 is the no-effect control and ±100 the full control effect
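AlphaScreen luminescence read after one hour at 37 °C in darkness. Pin-transferred compounds met GST-Six1 and His-Eya2 protein (5X stock 250 nM/500 nM) plus glutathione donor and Ni-chelate acceptor beads (5X, 50 ug/mL).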
Eya2 phos inh: Eya2 (human) phosphatase inhibition. recombinant Eya2, OMFP fluorescence dephosphorylation (OMFP is methylfluorescein phosphate). Potency, µM (series often up to 76.9 µM), for inactives: at the highest dose activity, negative = inhibition, usual class: inhibitors. actives 0.006% (n = 330,000); further: potency means the concentration at half of the fitted maximal effect; on the % scale 0 is the no-effect control and ±100 the full control effect
Target sequence (O00167 whole entry, looked up): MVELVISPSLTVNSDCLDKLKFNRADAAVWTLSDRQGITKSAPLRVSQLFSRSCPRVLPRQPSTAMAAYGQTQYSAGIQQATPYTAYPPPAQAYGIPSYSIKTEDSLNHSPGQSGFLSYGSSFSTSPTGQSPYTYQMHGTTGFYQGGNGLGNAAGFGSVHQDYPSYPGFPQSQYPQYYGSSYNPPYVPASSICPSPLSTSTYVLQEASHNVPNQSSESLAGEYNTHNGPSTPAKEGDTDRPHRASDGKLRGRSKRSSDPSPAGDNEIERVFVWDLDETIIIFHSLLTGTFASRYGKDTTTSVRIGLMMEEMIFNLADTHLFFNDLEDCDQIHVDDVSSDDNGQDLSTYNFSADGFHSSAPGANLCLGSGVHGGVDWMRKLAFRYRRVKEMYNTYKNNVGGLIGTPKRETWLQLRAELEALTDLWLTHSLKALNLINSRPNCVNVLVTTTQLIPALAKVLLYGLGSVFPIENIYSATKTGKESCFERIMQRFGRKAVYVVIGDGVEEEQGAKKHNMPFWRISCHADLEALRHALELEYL
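Eya2 (0.2 uM) preincubated 10 min at ambient with compound, then OMFP substrate added at 50 uM; 10 min reaction in 50 mM HEPES pH 7.5, 50 mM NaCl, 5 uM MgCl2, 0.05% BSA, 1 mM DTT. Fluorescence read at Ex 485/Em 525 nm.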
CtBP-E1A blk: inhibitors of CtBP/E1A interaction; actives 0.49% (n = 340,000); AID 651724; activity change, % (no concentration beside the values); AlphaScreen GST-E1A/His-CtBP binding, 1536-well; hits give low values; in the data active means activity change below about -65%; inconclusive means mostly about -30% to -63%; further: on the % scale 0 is the no-effect control and ±100 the full control effect
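AlphaScreen with 125 nM GST-E1A and 125 nM His-CtBP (5X stocks) in Tris pH 8.0, 300 mM NaCl, BSA, Tween 20, TCEP. Compounds preincubated 2 h at 37 deg C, then glutathione donor/nickel acceptor beads added for 1 h at 37 deg C in dark.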
CBFb-RUNX1 inh: inhibitors of human CBF-beta and RUNX1 interaction; Q01196+Q13951; AlphaScreen CBFb-His/RUNX1-biotin binding, biochemical; Potency, µM (doses to about 59.8 µM), for inactives: at the highest dose activity, negative = inhibition, most hits filed as inhibitors; 230,000 tested, under 10 active; further: % of control where 0% means no effect
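AlphaScreen proximity signal reports loss of binding between His-tagged CBF-beta and biotin-labelled RUNX1, each at 30 nM. Proteins are pre-associated for 20 minutes, compounds added for 15 minutes, then beads for 90 minutes, all at ambient temperature.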
MBNL1-CUG inh: inhibitors of human MBNL1 binding to CUG repeat RNA; Q9NR56; TR-FRET MBNL1-His/biotin-(CUG)12 binding, 665/545 ratio; Potency, µM (highest dose often 57.5 µM), for inactives: at the top dose activity change, negative = inhibition, hits mostly inhibitors; actives 0.036% (n = 280,000); AID 2675; active means well fitted inhibition curve with a large enough effect in the signal ratio, with a control signal flat, not every such curve was filed as active; inconclusive means small, poorly fitted or top-dose-only effect, or effect the other way, or a change in a side signal; inactive means no such curve, though single readings can be large or run the other way; the % refers to the signal ratio; further: potency means the concentration at half of the fitted maximal effect; on the % scale 0 is the no-effect control and ±100 the full control effect
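His-tagged MBNL1 binding to biotinylated (CUG)12 RNA was measured by TR-FRET using terbium anti-His antibody (0.055 ng/ul final) and streptavidin-XL665 (5 nM final). Compounds were titrated 92 nM to 58 uM; 60 min at room temperature.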
L3MBTL1 block: inhibitors of human L3MBTL1. Q9Y468. AlphaScreen L3MBTL1–H3K9me1 peptide binding. Potency, µM (top dose mostly 57.1 µM), for inactives: at the top dose activity, negative = inhibition, usual class: inhibitors. actives 0.66% (n = 230,000). AID 485360; further: potency means the concentration at half of the fitted maximal effect; on the % scale 0 is the no-effect control and ±100 the full control effect; nearly all actives have a fitted effect of over 60% in size
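First, the protein-peptide complex forms for 30 min at room temperature (L3MBTL1 50 nM, biotinylated H3K9me1 peptide 75 nM). Next, compounds are pin-transferred and incubated 30 min. Finally, AlphaScreen beads are added and read after 30 min.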
* marks the source's active call; other numbers are inactive results; [ ] = remark or other dose. Unless noted, the call rests on the fitted dose curve; in most records, active means well fitted curve in the direction sought with a large enough effect; inconclusive means small, poorly fitted or top-dose-only effect, or another doubt; inactive means no such curve, though single readings can be large; an effect the other way counts as inactive or inconclusive.

NC(=O)NC(CC(=O)NNC(=O)c1ccccn1)c1ccccc1Cl (stereo not drawn) was read as Six1-Eya2 inh -65*, Eya2 phos inh -3%, CtBP-E1A blk -79* and L3MBTL1 block -1%.
For Cc1ccc(NCc2ccc(O)c3ncccc23)cc1 the results were Six1-Eya2 inh -72*, Eya2 phos inh -1%, CtBP-E1A blk -78*, CBFb-RUNX1 inh -2%, MBNL1-CUG inh 8% and L3MBTL1 block -25%.
For O=C(NNc1c2ccccc2nc2ccccc12)c1ccc(O)cc1 the results were Six1-Eya2 inh inconclusive, Eya2 phos inh 4%, CtBP-E1A blk -75*, CBFb-RUNX1 inh 6%, MBNL1-CUG inh inconclusive and L3MBTL1 block inconclusive.
Screening COc1ccc(Cl)cc1NS(=O)(=O)c1cccc(C(=O)NCC2(N(C)C)CCCCC2)c1 returned Six1-Eya2 inh 2, Eya2 phos inh -9%, CtBP-E1A blk -3 and MBNL1-CUG inh -4%.
`Cc1cccc(NC(=O)CNC(=O)c2cccc(-n3cccc3)c2)c1C` gave Six1-Eya2 inh inconclusive, Eya2 phos inh 12%, CtBP-E1A blk 4 and L3MBTL1 block 3.5µM*.
For Cc1c(CC(=O)O)c(=O)oc2c(C)c3occ(-c4ccc(F)cc4)c3cc12 the results were Six1-Eya2 inh -29, Eya2 phos inh inconclusive, CtBP-E1A blk -72* and MBNL1-CUG inh 0%.
For NC(=O)c1ccc([N+](=O)[O-])cc1 the results were CBFb-RUNX1 inh 0%[21.7 µM].
For COc1cccc(/C=N/n2c(-c3cc(C)[nH]n3)n[nH]c2=S)c1O the results were Six1-Eya2 inh -68*, Eya2 phos inh -3%, CtBP-E1A blk -81*, CBFb-RUNX1 inh -8%, MBNL1-CUG inh 2% and L3MBTL1 block -8%.
For COc1ccccc1Nc1nc(-c2c(C)nc3ncccn23)cs1 the results were Six1-Eya2 inh -85*, Eya2 phos inh 5%, CtBP-E1A blk -92*, CBFb-RUNX1 inh -8%, MBNL1-CUG inh 21% and L3MBTL1 block -13%.
`CN(C)c1ccc(/C=C/C(=O)c2cc(Cl)ccc2O)cc1` gave Six1-Eya2 inh -16, Eya2 phos inh inconclusive, CBFb-RUNX1 inh inconclusive, MBNL1-CUG inh 8% and L3MBTL1 block 32µM*.
For O=C(COC(=O)c1cc(-c2ccco2)nc2ccccc12)NCc1ccccc1 the results were Six1-Eya2 inh 9, Eya2 phos inh 9%, CtBP-E1A blk 10, CBFb-RUNX1 inh 2% and MBNL1-CUG inh 28%.
CC(N)C(=O)NC(C(=O)NC(C)C(=O)Nc1cccc2ccccc12)C(C)C (stereo not drawn) was read as Six1-Eya2 inh -7 and CtBP-E1A blk -2.
`CN1CCN(CCC(=O)N/N=C/c2ccccc2F)CC1` gave Six1-Eya2 inh 12, Eya2 phos inh 3%, CtBP-E1A blk -2, CBFb-RUNX1 inh 12% and MBNL1-CUG inh -9%.
Screening CC(C)CCOc1ccc(C(=O)NNC(=O)CNC(=O)c2ccccc2F)cc1 returned Six1-Eya2 inh 3, Eya2 phos inh 3%, CtBP-E1A blk 1 and L3MBTL1 block 7%.
For COc1ccc(C(CNC(=O)CCNS(=O)(=O)c2ccccc2)N2CCOCC2)cc1 (stereo not drawn) the results were Six1-Eya2 inh 1 and CtBP-E1A blk 2.

High-throughput results deposited in PubChem by National Center for Advancing Translational Sciences (NCATS).
